Each structure is given as a SMILES string. Screen size: about 150,000 compounds; about 540 (0.36%) showed an effect of 50% or more. The sample holds strong results, similar compounds and a random draw of the others, so the mix is not that of the screen.

The subject of this experiment is Plasmodium falciparum. Nature of the experiment: Primary screen in NF54 nanoGlo assay, in single point, at 2uM, 72h; a lower Z score goes with more inhibition. The note with it: timepoint 72 hour. The class given is functional, Erythrocyte.
As to `CC1CCC(O)(CS(=O)(=O)Cc2nccs2)CC1` (centres undefined), the “% Inhibition” value is recorded as -8% and the Z score is given as 1.13.
In the case of `CCOc1cc(CNc2cc(C)ccc2C)cc(Br)c1OCC(=O)Nc1ccccc1`, the “% Inhibition” value is -2% and the Z score is on record as 0.3.
Regarding `CC[C@H](C)N(CC(=O)N(CCOC)Cc1cccn1Cc1ccccc1)C(=O)c1ccco1`, the “% Inhibition” value is recorded as -8% and the Z score is recorded as 1.33.
On the same counts, the results for `CC1CC(C(=O)Nc2[nH]c(=O)ncc2F)CC(C)(C)C1` (centres undefined) are 92% and -13.24.
Turning to `Cc1nnc(-c2ccc3ccn(CC(=O)Nc4ccc(F)c(Cl)c4)c3c2)o1`, the “% Inhibition” value came out at 85% and the Z score is -10.55.
Take `Cc1[nH]c(CN2CCC[C@H](c3ncc[nH]3)C2)cc1C#N`: the “% Inhibition” value is recorded as -1% and the Z score turned out to be 0.23.
On to `COc1ccc(C(=O)N(Cc2ccc(OS(=O)(=O)c3ccc(F)cc3)cc2)C(C)C)c(OC)c1`, for which the “% Inhibition” value is -14% and the Z score came to 1.5.
For `O=C(Cn1cc(F)ccc1=O)N1CCc2ccccc21`, the “% Inhibition” value was determined as -8% and the Z score was 1.07.
On the same counts, the results for `CC(C)c1nc(C(=O)Nc2[nH]nc(C3CC3)c2C#N)cs1` are -25% and 3.79.
Turning to `CN1CCC(Oc2nc3ccc(F)cc3o2)CC1`, the “% Inhibition” value came out at -11% and the Z score is on record as 1.44.
On the same counts, the results for `N[C@H]1CCOc2ccc(Br)cc2C1=O` are -8% and 1.05.
Turning to `COc1ccc(CN2CCc3cc(OC)c(OC)cc3[C@@H]2CNC(=O)Cc2ccccc2)cc1`, the “% Inhibition” value is -3% and the Z score is listed as 0.38.
As to `COc1cccc(-c2nc(C)c(C(=O)Nc3cccc4[nH]ccc34)s2)c1`, the “% Inhibition” value was found to be -1% and the Z score is 0.1.
`Cc1ccc(-c2ncc(CN3CCCC4(C3)OCCO4)s2)o1`: the “% Inhibition” value is listed as -5% and the Z score is 0.88.
As to `COc1cccc(NC(=O)Cn2c(C)ccc(NS(=O)(=O)c3ccc(C)cc3)c2=O)c1`, the “% Inhibition” value came out at 74% and the Z score is reported as -9.85.
Turning to `CC(NCC(O)Cn1c(-c2ccccc2)c(-c2ccccc2)c2ccc3ccccc3c21)c1ccccc1` (centres undefined), the “% Inhibition” value is on record as 88% and the Z score is -10.69.
On the same counts, the results for `O=C1N(CC2CCCCC2)CCC[C@@]1(O)CN1CCOCC1` are -7% and 1.35.
Regarding `O=C1C2C3C=CC(C3=C3CCCCC3)C2C(=O)N1c1cccc(Cl)c1` (centres undefined), the “% Inhibition” value was 51% and the Z score was -1.24.
`O=C(NCCn1ccnc1)c1[nH]nc(C2CC2)c1Cl`: the “% Inhibition” value is on record as -9% and the Z score stood at 1.61.
As to `O=C([C@@H]1CCCN1C1CC1)N1CCC2(CC1)OCCc1ccccc12`, the “% Inhibition” value is recorded as -14% and the Z score came out at 1.46.
On to `CC(C)c1cc(CN(Cc2cc(C(C)C)c(O)c(C(C)C)c2)C2CCCCC2)cc(C(C)C)c1O`, for which the “% Inhibition” value stood at 95% and the Z score is -12.83.
On to `Cc1cc(C(=O)Nc2nc(C)cs2)on1`, for which the “% Inhibition” value was -13% and the Z score was 2.13.
Regarding `O=C(NCc1ccccc1)c1[nH]cnc1C(=O)N1CCCCC1`, the “% Inhibition” value came to 11% and the Z score is reported as -1.23.
Regarding `CCCN1CCN(CCCNC(=O)c2cc3cc(S(=O)(=O)N(C)C)ccc3n2CC)CC1`, the “% Inhibition” value is recorded as -15% and the Z score was 2.13.
On the same counts, the results for `CN1CCCN(c2ccc3ccc(F)cc3n2)CC1` are -5% and 0.48.
As to `COc1ccc(Cl)cc1C(=O)Nc1cc(C2CC2)nn1-c1nc(C)cc(=O)[nH]1`, the “% Inhibition” value was determined as 63% and the Z score is -6.61.
`O=S(=O)(CCO)c1ccc(NCc2ccc(Cl)s2)cc1`: the “% Inhibition” value stood at -5% and the Z score is recorded as 0.74.
`COc1ccc(CCNc2nc(-c3ccc(OC)cc3)c3c(N)n(-c4ccc(OC)cc4)nc3n2)cc1`: the “% Inhibition” value is recorded as -13% and the Z score is 2.28.
Take `Cc1ccc(NC(=O)c2cccc(F)c2)c(-c2nc3ccccc3nc2O)c1`: the “% Inhibition” value was -15% and the Z score is 1.64.
As to `CCN(CCN(C)C)C(=O)c1cccc(-c2ncccc2C)c1`, the “% Inhibition” value is -6% and the Z score was 0.81.
In the case of `COc1ccccc1N(CC(=O)N[C@H](C)c1ccccc1)S(=O)(=O)c1ccc(C)cc1`, the “% Inhibition” value is 1% and the Z score was -0.13.
On the same counts, the results for `Cn1ccc(-c2nnc(NC(=O)C3CCCCC3)o2)n1` are -10% and 1.57.
Regarding `Cc1c(C(=O)[C@H](C#N)c2nnc(N3CCOCC3)n2-c2ccccc2)nnn1-c1ccc(F)cc1`, the “% Inhibition” value turned out to be -7% and the Z score was 1.18.
Consider `O=C(CCn1cnc2cc(-c3noc(-c4ccccn4)n3)ccc21)N1CCOCC1`, for which the “% Inhibition” value was -9% and the Z score is 1.86.
Consider `CCc1cccc(NC(=O)Cc2nc(-c3cccnc3)n[nH]2)c1`, for which the “% Inhibition” value turned out to be -13% and the Z score was 2.1.
On the same counts, the results for `CCc1noc(C)c1C(=O)Nc1sc2c(c1C(N)=O)CCCCC2` are -23% and 2.07.
On to `Cc1ccccc1N1C(=O)CN(C(=O)C2COc3ccccc3O2)CC1C` (centres undefined), for which the “% Inhibition” value is -1% and the Z score turned out to be 0.18.
The corresponding values for `CC(=O)Oc1ccc(N2C(=O)[C@@H]3[C@H](Cc4ccccc4)N[C@]4(C(=O)Nc5c4ccc(Cl)c5C)[C@@H]3C2=O)cc1` are -4% and 0.38.
`COc1ccc([C@H]2CC(=O)Nc3cccc4c3c2cn4Cc2ccccc2)cc1`: the “% Inhibition” value is listed as -4% and the Z score is 0.51.
Take `COc1cc(C)c2[nH]c3c(c(=O)c2c1)CN(CC(=O)Nc1ccc2c(c1)OCCO2)CC3`: the “% Inhibition” value is listed as 52% and the Z score is on record as -1.23.
On to `OC1CCN(Cc2ccc(CNc3ccc(F)cn3)cc2)CC1`, for which the “% Inhibition” value is given as -6% and the Z score was determined as 0.93.
Consider `Oc1ccccc1-c1cnc(C(F)(F)F)s1`, for which the “% Inhibition” value is listed as 93% and the Z score is reported as -17.09.
On to `CCN(CCN(C)C)C(=O)c1cccc(-c2ccc3nccc(N)c3c2)c1`, for which the “% Inhibition” value was 96% and the Z score is -13.62.
The corresponding values for `CN1CCC(N2CCC(CN(Cc3ccncc3)C3CCOCC3)CC2)CC1` are 0% and 0.
Consider `CC[C@H](Oc1ccccc1C)c1nnc(C2(c3ccccc3)CC2)o1`, for which the “% Inhibition” value is -15% and the Z score is 1.76.
Take `NC(=O)[C@@H]1CN(Cc2ccc(-c3ccc(Cl)cc3)s2)CCO1`: the “% Inhibition” value is -11% and the Z score was 1.78.
With `CCOc1cc(CNCCCn2ccnc2)ccc1OCc1ccccc1`, the “% Inhibition” value is on record as 46% and the Z score was determined as -2.57.
Consider `O=C1CCCN1[C@H]1CCCN(S(=O)(=O)CC2CCCCC2)CC1`, for which the “% Inhibition” value is reported as -7% and the Z score was found to be 1.12.
The corresponding values for `CCN1CCN(C2CCN(Cc3c[nH]c4ccccc34)CC2)CC1` are 5% and -0.83.
Take `Cc1nc(-c2ccco2)ccc1C(=O)N[C@@H](C)c1nnnn1C`: the “% Inhibition” value was -12% and the Z score was determined as 1.8.
The corresponding values for `O=C(Nc1cc(Br)cc(C(F)(F)F)c1)c1ccnnc1` are -2% and 0.3.
On the same counts, the results for `CC[C@@H](CNc1cc(NC2CC2)ncn1)C(=O)O` are -7% and 1.58.
Consider `O=C(Cc1cccs1)N1CCC2(CCC(=O)N(CCc3cccnc3)C2)CC1`, for which the “% Inhibition” value was 5% and the Z score was -1.07.
On to `Cc1cnccc1NCCNC1CCN(c2ccc3c(c2)CCC3)CC1`, for which the “% Inhibition” value was 85% and the Z score is listed as -13.14.
For `CC(C)C(=O)N1CCN(c2ccc(Br)cc2)C(=O)[C@@H]1C`, the “% Inhibition” value is given as -12% and the Z score worked out at 1.14.
On to `O=C(N[C@H]1CCc2ncccc2C1)c1cccc(B(O)O)c1`, for which the “% Inhibition” value was determined as -4% and the Z score is listed as 0.45.
The corresponding values for `COc1ccc(C(=O)N[C@H]2CCOC3(CCOCC3)C2)c(C)c1` are 0% and 0.06.
Take `COCCN1C[C@@H](c2nc(C3CCOCC3)n[nH]2)CCC1=O`: the “% Inhibition” value worked out at -5% and the Z score is 0.81.
`O=C(NCCN1CCOCC1)c1c[nH]c2ccc(Cl)cc2c1=O`: the “% Inhibition” value is listed as 1% and the Z score is -0.13.
Take `CCn1cc(-c2n[nH]cc2C(=O)N2CCN(CC(C)C)C(=O)C2)cn1`: the “% Inhibition” value is recorded as 3% and the Z score stood at -0.32.
As for `CCOC(=O)c1ccc(NC(=O)CC2CCC2)cn1`, the “% Inhibition” value is 3% and the Z score is given as -0.29.
As to `Cc1ccc(C(=O)C[n+]2cc(-c3ccc(Br)cc3)n(C)c2N)cc1`, the “% Inhibition” value is 38% and the Z score is 2.56.
Consider `COc1ccccc1-n1c(=O)[nH]c2nc(NCc3cccnc3)ncc2c1=O`, for which the “% Inhibition” value is reported as 1% and the Z score was -0.13.
On to `CCN1CCN(c2c(CN(C(=O)Nc3cccc(F)c3)C(C)C)c(C)nn2-c2cccc(F)c2)CC1`, for which the “% Inhibition” value worked out at 3% and the Z score is -0.41.
`C[C@@H]1CN(CCCCO)CCN1C(=O)OC(C)(C)C`: the “% Inhibition” value is on record as -1% and the Z score was 0.08.
In the case of `CC(=O)c1ccc(CNc2ncc(Cl)cn2)nc1C`, the “% Inhibition” value is given as -16% and the Z score is 1.6.
Take `Cc1ccc(S(=O)(=O)c2c(NS(=O)(=O)c3ccc(F)cc3)n(C[C@H]3CCCO3)c3nc4ccccc4nc23)cc1`: the “% Inhibition” value is reported as 6% and the Z score amounted to -0.71.
Regarding `O=C(CNC(=O)c1cnccn1)NCCc1c[nH]c2ccc(F)cc12`, the “% Inhibition” value is recorded as -5% and the Z score was 0.67.
On the same counts, the results for `Cc1nnc(CN(C)Cc2ccc3ccccc3n2)o1` are -21% and 2.06.
The corresponding values for `COc1cc(C(=O)Nc2ccc(Nc3ccc(C)nn3)cc2)cc(OC)c1OC` are 13% and -2.29.
On the same counts, the results for `CCN(CC)CCNCc1cccc(Cl)c1Cl` are -2% and 0.28.
For the compound `CCN1CCN(C(=O)c2cnc(-c3ccc(F)cc3)nc2N(C)C)CC1`, the “% Inhibition” value worked out at 3% and the Z score was -0.5.
On the same counts, the results for `Nc1c(Br)cc2oc(-c3ccc4ccccc4c3)nc2c1Br` are 36% and -1.3.
Take `C[C@H]1CN(C2=Nc3ccc(C(F)(F)F)cc3Oc3ccccc32)CCN1C(=O)C1CCCCC1`: the “% Inhibition” value is -10% and the Z score was 0.96.
Turning to `Cc1nsc2ncc(C(=O)N3CCCCC3)c(N3CCC(C(=O)Nc4cc(F)ccc4F)CC3)c12`, the “% Inhibition” value was determined as 5% and the Z score is given as -0.78.
For the compound `O=C(Cc1ccc(N(Cc2ccc(F)cc2)C(=O)c2cccc(F)c2)cc1)NCc1ccccc1`, the “% Inhibition” value was -2% and the Z score was 0.3.
As for `CC(C)[C@@H]1CC[C@H](C)C[C@H]1OC(=O)Cn1cc(-c2ccc(Cl)cc2)[n+]2c1CCC2`, the “% Inhibition” value worked out at 79% and the Z score was -6.99.
Take `COc1cc(CNCCN2CCOCC2)ccc1OCc1cccc(C)c1`: the “% Inhibition” value was 42% and the Z score is listed as -5.6.
As for `COc1ccc(-c2nc(C)cc(C)c2CNC(=O)c2ccco2)cc1`, the “% Inhibition” value came out at -2% and the Z score was 0.33.
As to `CC(=O)Nc1ccc2nc(N3CCC(C(=O)N4CCC(N5CCCCC5)CC4)CC3)cc(C)c2c1`, the “% Inhibition” value came to 10% and the Z score is given as -1.6.
`Cc1cc(N(C)C(=O)c2nccn3ccnc23)ccc1Br`: the “% Inhibition” value amounted to 26% and the Z score was -3.49.
Take `CC1CCN(c2nccnc2Oc2ccc(C(=O)NCc3ccco3)cc2)CC1`: the “% Inhibition” value is -1% and the Z score is recorded as 0.13.
As for `CC1(C)CCCN1S(=O)(=O)c1onc(C2CC2)c1Cl`, the “% Inhibition” value was -3% and the Z score turned out to be 0.41.
For the compound `COC1CCCC(CC(=O)NC2CC(=O)N(C)C2)C1` (centres undefined), the “% Inhibition” value is listed as 2% and the Z score turned out to be -0.4.
On the same counts, the results for `CC1([C@@](O)(C#CC[N+]2(C)CCCCC2)c2ccccc2)CCCC1` are 60% and -9.64.
In the case of `Cc1nccn1C[C@H]1CCCN(C(=O)Cn2cccn2)C1`, the “% Inhibition” value is reported as -3% and the Z score came out at 0.6.
On the same counts, the results for `Cc1cc(N(C)CCC2CC2)nc([C@H](C)N(C)CCC2CC2)n1` are 59% and -9.38.

The term % Inhibition denotes the change of the read-out against control, counted positive when it falls.

Source of the values: ChEMBL document CHEMBL4888484, “Replenishing the malaria drug discovery pipeline: Screening and hit evaluation of the MMV Hit Generation Library 1 (HGL1) against asexual blood stage Plasmodium falciparum ,using a nano luciferase reporter read-out” (2022).
